Assay results taken from PubChem BioAssay (NCI).
This is part of a sample that, as a whole, favours compounds with a hit. Of some 83,000 tested, about 20% had one in any assay.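 Negative percent growth values reflect cell death: -40 means 40% of the cells present at the start died, and -100 means all died.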 Active and inactive are the calls of the source. Rule for the calls: active = growth percent below 10; inactive = the rest.

system: DU-145 prostate; experiment: NCI-60 one-dose screen, 48 h (100 = growth as untreated, 0 = no growth, -100 = all killed); conditions: 10 µM unless noted

Row | SMILES | growth
1 | CN(C)C(=S)N=Nc1c(O)[nH]c2ccccc12 | 31.6% (inactive)
2 | NC(N)=N/N=C(/c1ccccc1)c1ccc(F)cc1 | -19.7% (active)
3 | CC(=O)c1cc2c(N)c(C(=O)Nc3cccc4ccccc34)sc2nc1C | 15.5% (inactive)
4 | O=c1ccccc(-c2ccc(Br)cc2)c1O | 20.3% (inactive)
5 | CCCCC(=O)OCC1OC(n2cnc3c(=S)nc[nH]c32)C(OC(=O)CCCC)C1OC(=O)CCCC (centres undefined) | 32% (inactive)
6 | CC/C=C\C[C@H]1C/C=C2/C(=O)C=C[C@H]2C/C=C\CCCC(=O)O1 | 15% (inactive)
7 | CCNc1ncnc2c1cnn2C1CCCO1 (centres undefined) | 120% (inactive)
8 | C=C1C(=O)O[C@H]2[C@H]1CC/C(COC(=O)NCCc1ccc(OC)c(OC)c1)=C\CC[C@@]1(C)O[C@@H]21 | 39.5% (inactive)
9 | O=C(Cc1ccc(/C=C/C(=O)c2ncc[nH]2)cc1)Nc1ccc(F)cc1 | 15.9% (inactive)
10 | Clc1ccc2c(NCCCNc3nc(-n4ccnc4)nc4ccccc34)ccnc2c1 | 94.8% (inactive)
11 | CCc1nc(N)nc(N)c1C#CC(C)c1ccc(-c2ccncc2)cc1Cl (centres undefined) | 21.1% (inactive)
12 | Cc1cc2c3ccccc3ccc2[n+]2ccccc12 | 86.9% (inactive)
13 | COc1ccc(SC2c3ccc(C)cc3Oc3nc(N)c(C#N)c(N)c32)cc1 (centres undefined) | -88.3% (active)
14 | NC(=NC1C2CC3CC(C2)CC1C3)Nc1ccc(I)cc1 (centres undefined) | 20.4% (inactive)
15 | CC(=O)OCCC/C(=C/c1cc2ccccc2c2ccccc12)[N+](=O)[O-] | -100% (active)
16 | COc1cc(C(=O)/C=C/c2cccnc2Nc2ccc(Cl)cc2)cc(OC)c1OC | -59.2% (active)
17 | CCOc1ccc(-n2nc(C(=O)Nc3cc(OC)c(OC)c(OC)c3)nc2-c2cc(OC)c(OC)c(OC)c2)cc1 | 99.1% (inactive)
18 | CC(=O)Oc1ccc(Cl)cc1CN(C(C)=O)C1CCCCC1 | 125% (inactive)
19 | COc1cc(-c2nn(-c3ccc(Br)cc3)cc2C(=O)O)ccc1O | 103% (inactive)
20 | COc1cc2nnc3c4cccnc4[nH]c3c2cc1OC | 37.6% (inactive)

Row | SMILES | growth
21 | CCNC(=O)Oc1ccc(/C(=C(\C)c2ccc(Cl)cc2)c2ccc(OCCN(CC)CC)cc2)cc1 | 67.6% (inactive)
22 | CCc1nc(N)nc(N)c1C#CC(C)c1cc(-c2ccnc(C)c2)c2oc(C)nc2c1 (centres undefined) | 8.31% (active)
23 | CC1=C(O)C(=O)C(C(C#N)(C#N)C(C#N)C#N)C1 (centres undefined) | 94.7% (inactive)
24 | CN(C)c1ccc(NC(=O)c2ccc(/C=C/C(=O)c3ncc[nH]3)cc2)cc1 | 20.2% (inactive)
25 | CN(C)c1ccc(N=Nc2ccccn2)c(O)c1 | 21.6% (inactive)
26 | O=C1C=CC(=O)N1c1ccc2c(c1)Cc1cc(F)ccc1-2 | 112% (inactive)
27 | CCCCn1cnc2c(Sc3c([N+](=O)[O-])ncn3C)nc(N)nc21 | 99.6% (inactive)
28 | NC(CSC(c1ccccc1)(c1ccccc1)c1ccc(Cl)cc1)C(=O)O (centres undefined) | -49.7% (active)
29 | Oc1ccc(N=Cc2ccccc2O)cc1 | 103% (inactive)
30 | Clc1ccc2c(NCCNc3nc(N4CCCCC4)nc4ccccc34)ccnc2c1 | 26.4% (inactive)
31 | CCN1CCN(c2nc(NCCCNc3ccnc4cc(Cl)ccc34)c3ccccc3n2)CC1 | 39.5% (inactive)
32 | CCOC(=O)c1sc(Nc2ccc(Cl)cc2)nc1C | 35.5% (inactive)
33 | CN1C(=O)C2(SCC(C(=O)NCc3ccccc3)N2C(=O)C2CCCCC2)c2ccccc21 (centres undefined) | 98% (inactive)
34 | CSc1ccc(-c2ccccc(=O)c2O)cc1 | 21% (inactive)
35 | CC(=O)c1cc2c(N)c(C(=O)Nc3cccc(F)c3C)sc2nc1C | 99.1% (inactive)
36 | COc1ccc2c(c1)C(=O)/C(=C/c1ccccn1)CC2 | 26.1% (inactive)
37 | O=C(Cc1ccc(/C=C/C(=O)c2ncc[nH]2)cc1)Nc1ccccc1 | 17.8% (inactive)
38 | COc1cccc2c1C(=O)c1c(O)c3c(c(O)c1C2=O)C[C@](O)(C(=O)CO)C[C@H]3O[C@@H]1C[C@@H](NC(=O)CCCN(C)C2(c3ccc(F)cc3)CC3CCC2C3)[C@H](O)[C@@H](C)O1 (some centres undefined) | -48.4% (active)
39 | COc1cccc2c1C(=O)c1c(O)c3c(c(O)c1C2=O)C[C@](O)(C(=O)CO)C[C@H]3O[C@@H]1C[C@@H](NC(=O)CCCCCN(C)C2(c3ccc(F)cc3)CC3CCC2C3)[C@H](O)[C@@H](C)O1 (some centres undefined) | -42.2% (active)
